Among the test systems are SK-MEL-2 melanoma; EKVX NSCLC; SN12C renal; UO-31 renal; ACHN renal; CAKI-1 renal; A498 renal; CCRF-CEM leukemia; MOLT-4 leukemia; SR leukemia; RPMI-8226 leukemia; OVCAR-8 ovarian; OVCAR-5 ovarian; OVCAR-4 ovarian; SK-OV-3 ovarian; IGROV1 ovarian; OVCAR-3 ovarian; HS 578T breast; NCI/ADR-RES ovarian; TK-10 renal.
Holding throughout (assay): NCI-60 one-dose screen, 48 h (100 = growth as untreated, 0 = no growth, -100 = all killed)
What all share (conditions): 10 µM unless noted

The panel holds about 83,000 compounds, 20% with a hit somewhere; the sample as a whole holds those more often.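 Each cell line was grown in a 96-well plate and treated with one concentration of compound for 48 hours. Values below 10 were considered active.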 Unmarked numbers belong to inactive results. Calls of active or inactive are those of the source.

With `CC(C)(c1ccccc1)c1cc(O)c(C(C)(C)c2ccccc2)cc1O`, the growth with SK-MEL-2 melanoma was 10.4%; in the assay with EKVX NSCLC, 33%; in the assay with SN12C renal, 22.4%; in the assay with UO-31 renal, 17.2%; in the assay with ACHN renal, 44%; with CAKI-1 renal, 31.6%. Also, the growth with A498 renal is 8.74% (active); in the assay on CCRF-CEM leukemia, 15.3%; in the assay on MOLT-4 leukemia it was -17.8% (active); in the assay on SR leukemia, 18.5%; with RPMI-8226 leukemia, 9.65% (active); in the assay with OVCAR-8 ovarian, 45.6%. Moreover, the growth is 78.8% with OVCAR-5 ovarian; 30.8% in the assay with OVCAR-4 ovarian; 43.1% in the assay on SK-OV-3 ovarian; 42.4% in the assay with IGROV1 ovarian; 38.9% in the assay with OVCAR-3 ovarian; 47.4% with HS 578T breast. For the same compound, the growth in the assay on NCI/ADR-RES ovarian was 43.7%.
As for `CCN(CC)c1ccc2c(cc1=O)[C@@H](NC(C)=O)CCc1cc(OC)c(OC)c(OC)c1-2`, the growth in the assay with SK-MEL-2 melanoma is 4.73% (active); with EKVX NSCLC, 44.6%; in the assay on SN12C renal, 32.9%; in the assay with UO-31 renal, 58.3%; with ACHN renal, 30.3%; with CAKI-1 renal it was 64.3%. Besides, the growth in the assay on A498 renal is -15.9% (active); in the assay with CCRF-CEM leukemia, 9.47% (active); in the assay with MOLT-4 leukemia, 2.09% (active); in the assay with SR leukemia it was -14.1% (active); in the assay with RPMI-8226 leukemia, 14.9%; in the assay with OVCAR-8 ovarian it was 12.3%. The growth was 54.1% in the assay with OVCAR-5 ovarian; 48.2% in the assay with OVCAR-4 ovarian; 24.3% with SK-OV-3 ovarian; 28% in the assay on IGROV1 ovarian; -24.9% (active) with OVCAR-3 ovarian; 40.5% in the assay with HS 578T breast. Also, the growth in the assay on NCI/ADR-RES ovarian is 85.7%.
As for `COc1cccc(NC(=O)OC(C)C)c1`, the growth is 136% with SK-MEL-2 melanoma; 94.7% with EKVX NSCLC; 98.6% with SN12C renal; 82.1% with UO-31 renal; 101% in the assay on ACHN renal; 86.4% in the assay on CAKI-1 renal. Besides, the growth with A498 renal was 92.7%; in the assay with CCRF-CEM leukemia, 3.14% (active); in the assay on MOLT-4 leukemia it was 99%; in the assay on SR leukemia it was 92.4%; in the assay on OVCAR-8 ovarian it was 106%; with OVCAR-5 ovarian it was 96.4%. For the same compound, the growth was 93.1% in the assay on OVCAR-4 ovarian; 104% with SK-OV-3 ovarian; 99.7% with IGROV1 ovarian; 121% in the assay with OVCAR-3 ovarian; 99% with HS 578T breast; 98.4% in the assay on NCI/ADR-RES ovarian.
In the case of `CC(NC(=O)c1ccccc1)C(=O)Nc1ccccc1` (configuration not stated), the growth is 104% in the assay on SK-MEL-2 melanoma; 105% in the assay on EKVX NSCLC; 109% in the assay with SN12C renal; 94.9% in the assay on UO-31 renal; 103% in the assay on ACHN renal; 107% with CAKI-1 renal. The growth is 103% in the assay with A498 renal; 90.4% in the assay with CCRF-CEM leukemia; 101% in the assay on MOLT-4 leukemia; 89.9% in the assay on SR leukemia; 103% in the assay with OVCAR-8 ovarian; 107% in the assay with OVCAR-5 ovarian. The growth was 114% with OVCAR-4 ovarian; 113% with SK-OV-3 ovarian; 128% in the assay with IGROV1 ovarian; 135% in the assay on OVCAR-3 ovarian; 114% in the assay on HS 578T breast; 108% in the assay with NCI/ADR-RES ovarian.
Consider `O=C(CSc1nnc(Cc2ccccc2Nc2c(Cl)cccc2Cl)n1-c1ccccc1)N1N=C(c2ccc3ccccc3c2)CC1c1ccc(Cl)cc1` (configuration not stated), for which the growth in the assay with SK-MEL-2 melanoma was 103%; in the assay on EKVX NSCLC, 93.5%; in the assay on SN12C renal it was 96.6%; with UO-31 renal, 80%; in the assay on ACHN renal it was 109%; in the assay with CAKI-1 renal, 92.7%. Also, the growth is 102% with A498 renal; 113% in the assay on CCRF-CEM leukemia; 98.4% with MOLT-4 leukemia; 97.2% in the assay with SR leukemia; 95.6% with RPMI-8226 leukemia; 107% in the assay on OVCAR-8 ovarian. Besides, the growth was 99.8% in the assay with OVCAR-5 ovarian; 93.8% in the assay on SK-OV-3 ovarian; 89.5% with IGROV1 ovarian; 104% in the assay with OVCAR-3 ovarian; 111% in the assay with HS 578T breast; 101% in the assay on NCI/ADR-RES ovarian.
On to `COc1cc2ncnc(Nc3ccc(S(=O)(=O)Nc4nccs4)cc3)c2cc1OCCCN1CCOCC1`, for which the growth with SK-MEL-2 melanoma was 99.2%; in the assay on EKVX NSCLC, 111%; in the assay with SN12C renal it was 98%; in the assay with UO-31 renal, 83.6%; with ACHN renal it was 103%; in the assay on CAKI-1 renal it was 91.7%. Moreover, the growth was 115% in the assay with A498 renal; 105% with CCRF-CEM leukemia; 105% with MOLT-4 leukemia; 108% in the assay with SR leukemia; 106% in the assay with RPMI-8226 leukemia; 103% in the assay with OVCAR-8 ovarian. Besides, the growth is 106% in the assay with OVCAR-5 ovarian; 107% in the assay with OVCAR-4 ovarian; 96.2% in the assay on SK-OV-3 ovarian; 106% with IGROV1 ovarian; 101% with OVCAR-3 ovarian; 99.9% in the assay on HS 578T breast. For the same compound, the growth with NCI/ADR-RES ovarian is 102%.
As to `COc1ccc(-c2cnc(-c3ccncc3-c3cccc(OC)c3)o2)cc1`, the growth was 5.27% (active) in the assay on SK-MEL-2 melanoma; 58.1% in the assay with EKVX NSCLC; 15% in the assay on SN12C renal; 42.6% with UO-31 renal; 17.1% in the assay with ACHN renal; 32% with CAKI-1 renal. The growth is 3.12% (active) in the assay with CCRF-CEM leukemia; 11.5% in the assay with MOLT-4 leukemia; 10.2% with SR leukemia; 8.95% (active) in the assay on RPMI-8226 leukemia; 26% in the assay on OVCAR-8 ovarian; 57.4% in the assay on OVCAR-5 ovarian. Besides, the growth in the assay on OVCAR-4 ovarian was 37.6%; with SK-OV-3 ovarian, -5.44% (active); in the assay with IGROV1 ovarian it was 37.1%; in the assay with OVCAR-3 ovarian, -13.1% (active); with HS 578T breast, 53.3%; in the assay on NCI/ADR-RES ovarian, 10.1%.
As to `CCOC(=O)C(CCCCC(NC(C)=O)(C(=O)OCC)C(=O)OCC)(NC(C)=O)C(=O)OCC`, the growth with SK-MEL-2 melanoma was 95.9%; in the assay on SN12C renal, 101%; in the assay on UO-31 renal, 87.3%; with TK-10 renal it was 97.9%; in the assay on ACHN renal, 104%; with CAKI-1 renal it was 104%. The growth in the assay with A498 renal is 115%; with MOLT-4 leukemia, 109%; in the assay on SR leukemia, 99.8%; in the assay with RPMI-8226 leukemia, 103%; in the assay on OVCAR-8 ovarian, 107%; with OVCAR-5 ovarian, 103%. Moreover, the growth was 107% in the assay on OVCAR-4 ovarian; 96.9% in the assay with SK-OV-3 ovarian; 106% with IGROV1 ovarian; 107% with OVCAR-3 ovarian; 104% in the assay with HS 578T breast; 98.4% with NCI/ADR-RES ovarian.

For the origin of these results see PubChem BioAssay (NCI).
